# Results filed as inconclusive are left out. A call without a number means that no potency is given here. Activity calls are given as the source filed them. Unless noted, the call rests on the fitted dose curve; in most records, active means well fitted curve in the direction sought with a large enough effect; inconclusive means small, poorly fitted or top-dose-only effect, or another doubt; inactive means no such curve, though single readings can be large; an effect the other way counts as inactive or inconclusive.
# How the values were obtained:
# [1] = NS1 protein of Zika virus - qHTS assay to identify small molecule inhibitors in human HEK 293 cells (AID 1347053); details: HEK293 ZIKV MR766 infection, NS1 TR-FRET, 24 h; series mostly up to 46.1 µM; further: nearly all actives have a fitted effect of over 55% in size
# Outline: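 HEK 293 cells pretreated with compound for 1 h, then infected with ZIKV MR766 (MOI 0.5) for 24 h at 37 C. NS1 detected by TR-FRET with two anti-NS1 antibodies; normalized to uninfected (0%) and infected (100%) wells.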
# [2] = qHTS of pediatric cancer cell lines to identify multiple opportunities for drug repurposing: Primary screen for TC32 cells (AID 1347089); details: TC32 Ewing sarcoma viability, CellTiter-Glo luminescence, 48 h; series mostly up to 45.8 µM; further: nearly all actives have a fitted effect of over 60% in size
# Outline: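 Measured quantity: luminescence from CellTiter-Glo, reflecting metabolically active TC32 cells following 48 h of compound. Curves came straight from multi-point titrations, with 8 or 11 points in primary and 11 in confirmatory screening.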
# [3] = qHTS of pediatric cancer cell lines to identify multiple opportunities for drug repurposing: Primary screen for DAOY cells (AID 1347090); details: DAOY medulloblastoma viability, CellTiter-Glo luminescence, 48 h; series mostly up to 46 µM; further: nearly all actives have a fitted effect of over 55% in size
# Outline: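 Cell viability, CellTiter-Glo luminescence; 500-1,000 cells/well, 8- or 11-point titration, 48 h compound exposure at 37 degrees C, 5% CO2. Controls: DMSO neutral, bortezomib 2.3 µM final as positive.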
# [4] = qHTS assay to identify small molecule inhibitors of chordoma cells - UCH-1 (AID 1259355); details: UCH-1 chordoma viability, CellTiter-Glo, 48 h, combination, with auranofin plus four topoisomerase inhibitors; series mostly up to 46.1 µM; further: nearly all actives have a fitted effect of over 55% in size
# Outline: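 Seed 800 cells per well; incubate overnight at 37 C, 5% CO2. Add test compounds (15 concentrations), then the auranofin–topoisomerase-agent combination. Incubate 48hr, add CellTiter-Glo, wait 30min, read luminescence.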
# [5] = qHTS assay to identify small molecule inhibitors of chordoma cells - UCH-2 (AID 1259356); details: UCH-2 chordoma viability, CellTiter-Glo ATP luminescence, 48 h; series mostly up to 46.1 µM
# [6] = P-glycoprotein substrates identified in KB-8-5-11 adenocarcinoma cell line, qHTS therapeutic library screen (AID 1346987); details: KB-8-5-11 (P-gp overexpressing) viability, CellTiter-Glo, 72 h; series mostly up to 44.5 µM; further: nearly all actives have a fitted effect of over 65% in size; further: potency means the concentration at half of the fitted maximal effect
# Outline: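 KB-8-5-11, a colchicine-selected P-gp-overexpressing KB-3-1 subline, was grown without colchicine for the assay. Cells were seeded at 500 cells/well, dosed in concentration-response and incubated 72 h at 37 degree C, 5% CO2. Viability was read by CellTiter-Glo luminescence.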
# [7] = target: Atrial natriuretic peptide receptor 1 (Homo sapiens) (UniProt P16066); test: Natriuretic polypeptide receptor (hNpr1) antagonism - Pilot screen (AID 1347049; calls by dose curve;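 further: agonist-evoked cGMP luminescence read 20 min after hNppA addition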); details: hNpr1 cells, antagonist mode cGMP read-out; series mostly up to 57.5 µM
# Outline: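 Readout is cGMP-driven firefly luciferase luminescence in HEK293 cells carrying hNpr1 and a PDE5-domain GloSensor, read before and 20 min after 0.1 nM hNppA stimulation. Cells had 2% substrate reagent for 2 h and test compound for 30 min.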
# [8] = target: Atrial natriuretic peptide receptor 2 (Homo sapiens) (UniProt P20594); test: Natriuretic polypeptide receptor (hNpr2) antagonism - Pilot subtype selectivity assay (AID 1347050; calls by dose curve); details: NPR2-expressing cells, cGMP antagonist-mode read-out; series mostly up to 38.3 µM
# Outline: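 Pilot selectivity screen against hNpr2: HEK293 cGMP-sensor cells are treated with LOPAC1280 compounds, then with hNppC peptide at 1 nM final. The cGMP-driven luminescence change over 20 min at room temperature is the read-out.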
# [9] = target: T1, Tyrosine-protein phosphatase non-receptor type substrate 1 (Homo sapiens) + Leukocyte surface antigen CD47 (Homo sapiens) (UniProt P78324+Q08722); test: CD47-SIRPalpha protein protein interaction - LANCE assay qHTS validation (AID 1347057; active means well fitted curve in the direction sought with a large enough effect in the signal ratio, with a control signal flat, not every such curve was filed as active; the % refers to the signal ratio); details: Recombinant CD47-His / biotin-SIRPalpha, TR-FRET ratio; series mostly up to 38.3 µM
# Outline: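 First, His-tagged CD47 and Eu-labelled anti-His antibody met the compound for 30 min; next, site-specifically biotinylated SIRPalpha was added for 30 min; finally streptavidin-APC was added before reading the TR-FRET ratio.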
# [10] = target: T1, Tyrosine-protein phosphatase non-receptor type substrate 1 (Homo sapiens) + Leukocyte surface antigen CD47 (Homo sapiens); test: CD47-SIRPalpha protein protein interaction - HTRF assay qHTS validation (AID 1347058; active means well fitted curve in the direction sought with a large enough effect in the signal ratio, not every such curve was filed as active; the % refers to the signal ratio;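 further: recombinant soluble extracellular CD47 with His tag and biotinylated SIRPalpha domains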); details: TR-FRET HTRF CD47-His / biotin-SIRPalpha binding, ratio 665/615; series mostly up to 38.3 µM
# Outline: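 TR-FRET read (Ch1/Ch2 ratio) of soluble extracellular CD47 and Avi-biotinylated SIRPalpha domains in PBS pH 7.4 with 0.05% IGEPAL; 7-point compound titration. Sequential 30 min room-temperature steps; non-biotinylated SIRPalpha as control inhibitor.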
# [11] = target: T1, Tyrosine-protein phosphatase non-receptor type substrate 1 (Homo sapiens) + Leukocyte surface antigen CD47 (Homo sapiens); test: CD47-SIRPalpha protein protein interaction - Alpha assay qHTS validation (AID 1347059); details: AlphaScreen CD47-His/biotin-SIRPalpha binding, LOPAC; series mostly up to 38.3 µM;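 further: bead proximity luminescence from CD47 binding SIRPalpha after compound preincubation with SIRPalpha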
# Outline: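 Binding is measured by AlphaScreen proximity: Ni-NTA acceptor beads capture His-CD47, streptavidin donor beads capture biotin-SIRPalpha. Each of three additions (SIRPalpha with compound, CD47, beads) incubates 30 min at room temperature protected from light.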
# [12] = target: Parathyroid hormone/parathyroid hormone-related peptide receptor (Homo sapiens) (UniProt Q03431); test: qHTS for PTHR1 Agonists: Optimization Screen against the NCGC LOPAC library (AID 1347079); details: HEK293 GP2 PTHR1 GloSensor cAMP luminescence, 1 h; series mostly up to 57.1 µM;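 further: GloSensor cAMP luminescence in HEK-293 GP2 cells expressing human PTHR1 with IBMX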
# Outline: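 Agonist readout: GloSensor cAMP luminescence, read after 15 min at room temperature. HEK-293-derived GP2 line carries PTHR1; compounds tested as a titration for 1 hr at 37C in presence of IBMX. M-PTH (1-15) served as control.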
# T1 sequence (P78324 whole entry, looked up): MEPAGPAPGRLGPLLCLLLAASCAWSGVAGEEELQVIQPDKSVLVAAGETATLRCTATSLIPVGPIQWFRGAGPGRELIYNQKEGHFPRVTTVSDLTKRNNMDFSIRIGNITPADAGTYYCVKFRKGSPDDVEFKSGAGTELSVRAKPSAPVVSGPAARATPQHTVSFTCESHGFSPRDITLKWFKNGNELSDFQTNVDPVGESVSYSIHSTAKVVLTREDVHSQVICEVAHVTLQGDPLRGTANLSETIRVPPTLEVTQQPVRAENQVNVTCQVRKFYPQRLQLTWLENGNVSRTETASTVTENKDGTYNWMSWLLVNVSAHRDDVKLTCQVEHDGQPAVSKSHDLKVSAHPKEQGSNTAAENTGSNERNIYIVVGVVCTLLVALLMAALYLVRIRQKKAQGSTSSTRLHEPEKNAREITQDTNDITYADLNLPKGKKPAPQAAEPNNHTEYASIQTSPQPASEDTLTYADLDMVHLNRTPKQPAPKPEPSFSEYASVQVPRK
# T1 sequence (Q08722 whole entry, looked up): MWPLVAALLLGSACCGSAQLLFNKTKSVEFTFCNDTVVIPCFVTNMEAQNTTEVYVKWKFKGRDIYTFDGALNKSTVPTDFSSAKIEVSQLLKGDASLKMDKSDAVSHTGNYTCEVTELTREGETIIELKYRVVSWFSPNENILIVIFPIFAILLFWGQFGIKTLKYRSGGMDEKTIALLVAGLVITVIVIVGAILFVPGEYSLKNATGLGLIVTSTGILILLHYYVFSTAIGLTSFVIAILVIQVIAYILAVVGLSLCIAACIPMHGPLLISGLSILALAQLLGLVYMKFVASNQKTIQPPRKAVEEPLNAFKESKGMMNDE
# Chain of Atrial natriuretic peptide receptor 2 (Homo sapiens) (P20594 whole entry, looked up): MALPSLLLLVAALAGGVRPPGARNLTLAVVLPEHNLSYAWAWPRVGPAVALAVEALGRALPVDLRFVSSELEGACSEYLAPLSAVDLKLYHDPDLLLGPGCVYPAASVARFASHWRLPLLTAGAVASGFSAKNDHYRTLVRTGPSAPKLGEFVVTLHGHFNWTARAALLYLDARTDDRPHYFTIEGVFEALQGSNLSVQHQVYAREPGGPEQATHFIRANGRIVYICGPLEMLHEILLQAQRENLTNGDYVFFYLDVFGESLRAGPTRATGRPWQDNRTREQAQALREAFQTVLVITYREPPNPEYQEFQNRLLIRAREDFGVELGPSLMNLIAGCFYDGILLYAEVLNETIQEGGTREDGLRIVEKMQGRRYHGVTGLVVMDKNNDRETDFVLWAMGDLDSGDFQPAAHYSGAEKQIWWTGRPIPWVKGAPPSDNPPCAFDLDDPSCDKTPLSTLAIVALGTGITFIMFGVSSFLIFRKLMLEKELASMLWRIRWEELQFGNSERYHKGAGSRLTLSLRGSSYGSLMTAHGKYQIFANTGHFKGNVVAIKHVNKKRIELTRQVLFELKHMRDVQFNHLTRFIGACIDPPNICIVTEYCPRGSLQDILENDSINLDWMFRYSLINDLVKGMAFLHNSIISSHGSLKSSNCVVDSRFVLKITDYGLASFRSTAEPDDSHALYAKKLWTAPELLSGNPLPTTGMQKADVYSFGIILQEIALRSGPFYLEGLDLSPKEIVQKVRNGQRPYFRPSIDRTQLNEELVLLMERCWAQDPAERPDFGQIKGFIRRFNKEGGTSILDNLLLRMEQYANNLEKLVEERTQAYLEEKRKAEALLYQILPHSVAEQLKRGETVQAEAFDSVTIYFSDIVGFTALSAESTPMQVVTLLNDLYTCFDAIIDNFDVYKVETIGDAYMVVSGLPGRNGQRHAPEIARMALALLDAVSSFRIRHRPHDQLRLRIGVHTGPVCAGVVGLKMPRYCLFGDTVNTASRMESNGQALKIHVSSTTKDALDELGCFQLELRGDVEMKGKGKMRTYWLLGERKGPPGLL
# Chain of Parathyroid hormone/parathyroid hormone-related peptide receptor (Homo sapiens) (Q03431 whole entry, looked up): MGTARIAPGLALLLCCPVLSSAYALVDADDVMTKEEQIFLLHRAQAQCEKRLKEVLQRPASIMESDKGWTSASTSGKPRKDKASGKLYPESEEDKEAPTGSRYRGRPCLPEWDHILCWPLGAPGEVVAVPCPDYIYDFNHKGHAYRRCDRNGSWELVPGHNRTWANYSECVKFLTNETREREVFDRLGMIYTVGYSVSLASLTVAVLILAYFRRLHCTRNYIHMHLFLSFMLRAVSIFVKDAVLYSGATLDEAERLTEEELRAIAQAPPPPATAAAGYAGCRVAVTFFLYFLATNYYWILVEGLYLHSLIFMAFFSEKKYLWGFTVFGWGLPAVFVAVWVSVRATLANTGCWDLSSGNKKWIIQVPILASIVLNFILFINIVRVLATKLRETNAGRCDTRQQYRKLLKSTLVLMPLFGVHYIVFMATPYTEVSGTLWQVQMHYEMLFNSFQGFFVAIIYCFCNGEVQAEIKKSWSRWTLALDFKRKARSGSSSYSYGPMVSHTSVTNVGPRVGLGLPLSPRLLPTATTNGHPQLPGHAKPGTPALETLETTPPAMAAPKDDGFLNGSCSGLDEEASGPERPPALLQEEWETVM
# Chain of Atrial natriuretic peptide receptor 1 (Homo sapiens) (P16066 whole entry, looked up): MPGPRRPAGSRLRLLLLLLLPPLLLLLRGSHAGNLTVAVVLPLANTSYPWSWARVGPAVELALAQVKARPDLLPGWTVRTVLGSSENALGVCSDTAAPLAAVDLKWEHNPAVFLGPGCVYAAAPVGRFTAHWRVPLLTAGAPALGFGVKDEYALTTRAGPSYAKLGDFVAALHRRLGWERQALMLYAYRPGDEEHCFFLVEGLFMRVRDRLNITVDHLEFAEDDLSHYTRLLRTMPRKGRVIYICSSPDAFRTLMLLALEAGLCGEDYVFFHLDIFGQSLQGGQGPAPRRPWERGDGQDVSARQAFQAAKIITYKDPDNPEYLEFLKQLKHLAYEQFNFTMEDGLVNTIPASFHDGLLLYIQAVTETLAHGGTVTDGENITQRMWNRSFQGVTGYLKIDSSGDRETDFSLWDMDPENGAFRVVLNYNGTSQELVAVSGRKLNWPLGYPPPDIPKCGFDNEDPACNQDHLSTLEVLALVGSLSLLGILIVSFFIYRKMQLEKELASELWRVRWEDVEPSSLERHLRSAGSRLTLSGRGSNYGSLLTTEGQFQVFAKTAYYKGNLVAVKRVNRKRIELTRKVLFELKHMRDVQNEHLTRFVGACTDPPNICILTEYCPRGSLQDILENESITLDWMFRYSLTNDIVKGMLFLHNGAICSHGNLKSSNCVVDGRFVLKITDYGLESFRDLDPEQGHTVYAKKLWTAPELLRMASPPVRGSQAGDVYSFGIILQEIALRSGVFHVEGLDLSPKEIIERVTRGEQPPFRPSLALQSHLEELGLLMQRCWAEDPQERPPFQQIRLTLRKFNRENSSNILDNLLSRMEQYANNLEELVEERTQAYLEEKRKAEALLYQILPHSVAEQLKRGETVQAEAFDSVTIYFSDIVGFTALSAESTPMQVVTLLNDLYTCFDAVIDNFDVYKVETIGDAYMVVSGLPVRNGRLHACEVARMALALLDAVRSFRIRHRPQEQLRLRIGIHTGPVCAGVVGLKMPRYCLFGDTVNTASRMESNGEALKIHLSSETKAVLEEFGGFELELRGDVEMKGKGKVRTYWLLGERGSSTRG
smiles,measurement,setting,value
O=C(O)Cc1ccc2c(c1)C(=O)c1ccccc1CO2,Potency,[1],inactive
same,Potency,[2],inactive
same,Potency,[3],inactive
CN1CCN(c2cc3c(nn2)Oc2ccccc2N3C)CC1,Potency,[4],inactive
same,Potency,[5],inactive
same,Potency,[1],inactive
same,Potency,[2],inactive
same,Potency,[3],inactive
CN1[C@@H]2CC[C@H]1CC(OC(c1ccccc1)c1ccccc1)C2 (stereo not given in full),Potency,[5],inactive
same,Potency,[6],inactive
Nc1nc(Nc2ccccc2)nc2c1ncn2[C@@H]1O[C@H](CO)[C@@H](O)[C@H]1O,Potency,[7],inactive
same,Potency,[8],inactive
same,Potency,[1],inactive
same,Potency,[9],inactive
same,outcome,[10],inactive
same,Potency,[11],inactive
same,Potency,[12],inactive
COC(=O)C1=C(C)NC(C)=C(C(=O)OCC(C)C)C1c1ccccc1[N+](=O)[O-] (stereo not given),Potency,[4],inactive
same,Potency,[5],inactive
same,Potency,[1],inactive
same,Potency,[2],inactive
same,Potency,[3],inactive
COC(=O)C1=C(C)NC(C)=C(C(=O)OCC(C)=O)C1c1ccccc1[N+](=O)[O-] (stereo not given),Potency,[6],7.31 µM (active)
same,Potency,[2],inactive
CC(C(=O)O)c1ccc2c(c1)[nH]c1ccc(Cl)cc12 (stereo not given),Potency,[4],inactive
same,Potency,[5],inactive
same,Potency,[6],inactive
same,Potency,[1],inactive
same,Potency,[2],inactive
same,Potency,[3],inactive
